This passage reports INHIBITION results from ChEMBL document CHEMBL4513216, “Probing the Open Global Health Chemical Diversity Library for Multistage-Active Starting Points for Next-Generation Antimalarials” (ACS Infect Dis, 2020).

In all, about 69,000 compounds went through this assay and about 8,600 (12%) showed an effect of 50% or more. What follows is part of a selection rich in strong results, with near analogues and random picks from the rest.

In the assay the test system is Plasmodium berghei. The experiment in a line: Screen against P. berghei liver stage (PbLuc), transformed with Luciferase, at 10uM. Type of assay: functional, HepG2. Particulars: tested at 10 uM.
Turning to `Cc1ccc(CN2CC[C@@H]3[C@@H](CO[C@H]3CN(C)C)C2)o1`, the INHIBITION is reported as 61.1%.

As for `CNc1ncc(CN(C)C(=O)c2cccc(Cn3cccn3)c2)cn1`, the INHIBITION stood at 18.5%.

With `CCN(C(C)=O)C1CCN(c2nccc(CCC(F)(F)F)n2)C1` (stereo not drawn), the INHIBITION was 48.5%.

Turning to `CCOc1ccc(C2CCCN2C(=O)NCCn2ccnc2)cc1` (stereo not drawn), the INHIBITION is on record as 8.85%.

Regarding `CN(CCCc1ccccc1)C(=O)CCc1nc(-c2nnc[nH]2)no1`, the INHIBITION is 22%.

For the compound `COCC(=O)Nc1ccc(N2CCC(OC)CC2)c(C(F)(F)F)c1`, the INHIBITION is given as 30.3%.

As for `COc1c(CNCCNC(=O)c2ccc(C)cc2)c(C(C)C)nn1C`, the INHIBITION is -79.3%.

As to `c1ccc2c(c1)CC(N1CCCC(NCc3cccc4nonc34)C1)C2` (stereo not drawn), the INHIBITION came to 41.5%.

With `CN(C)CCNC(=O)c1cc(-c2cnc(N3CCCC3)nc2)cn1C`, the INHIBITION is listed as 63.7%.

For the compound `Cc1nc(COCc2cnc3n2CCN(C(=O)C2CC2)C3C)cs1` (stereo not drawn), the INHIBITION is 33%.

`Cc1cc(C(=O)N2CCCC(n3cncn3)C2)no1` (stereo not drawn): the INHIBITION amounted to 11.235%.

With `Cc1ccc(CN2CCC3(CCN(c4cnn(C)c4)C3=O)C2)s1` (stereo not drawn), the INHIBITION turned out to be 1.94%.

`O=C(Nc1cc(C(F)(F)F)c[nH]c1=O)C1CCCNC1` (stereo not drawn): the INHIBITION is listed as 42.6%.

Turning to `CS(=O)(=O)Nc1ccn(Cc2ccc(Br)cc2)n1`, the INHIBITION is reported as 49.9%.

Consider `Cn1cc(N2CCC3(CCCN(Cc4ccoc4)C3)C2=O)cn1` (stereo not drawn), for which the INHIBITION is given as -2.72%.

For the compound `O=C(N[C@@H]1CN(Cc2cccc(F)c2)C[C@H]1O)c1cscn1`, the INHIBITION is 47.1%.

`N#CCCN(Cc1ccccn1)C(=O)Nc1cccc(F)c1`: the INHIBITION is -27.6%.

`Cc1nc(CN2CCN(C(=O)c3sccc3C3CC3)CC2)oc1C`: the INHIBITION was 1.75%.

Take `O=C1CCNC(=O)N1CC(=O)N1CCC1c1ccc(F)cc1` (stereo not drawn): the INHIBITION is -14.5%.

With `COc1ccc(C2CCCN2S(=O)(=O)c2cc(F)ccc2F)cc1` (stereo not drawn), the INHIBITION turned out to be 62.6%.

Regarding `O=C(Cc1ccon1)Nc1cncc(Br)c1O`, the INHIBITION came out at -9.23%.

`Nc1nc(CN2CCCCC2Cn2cncn2)nc2ccccc12` (stereo not drawn): the INHIBITION came out at 32.9%.

As for `COCCN1CCC(CN(Cc2ccncc2)C2CCC2)CC1`, the INHIBITION amounted to 43.7%.

On to `Cc1ccc(Cl)cc1N1CCC(CNC(=O)CCn2ccnc2)C1` (stereo not drawn), for which the INHIBITION was 31.8%.

Consider `CC1CN(c2ncnc3sccc23)CCN1c1nccs1` (stereo not drawn), for which the INHIBITION is listed as 60.2%.

With `Cc1ccccc1CN(C)CC(O)COCc1ccccc1Cl` (stereo not drawn), the INHIBITION is 60%.

Consider `O=C(NCC1CC1)C1=NOC2(CCN(Cc3ccc(Cl)c(F)c3)C2)C1` (stereo not drawn), for which the INHIBITION was 38.5%.

As to `CCC(=O)Nc1cccc(OCC(=O)N(C)Cc2nc(C)c[nH]2)c1`, the INHIBITION came out at 3.82%.

Take `COc1ncc(-c2nccn2C(C)CCn2cccn2)cn1` (stereo not drawn): the INHIBITION was 66.9%.

On to `Cc1cc(NC(=O)C(C)Nc2cccc(COCc3ccco3)c2)on1` (stereo not drawn), for which the INHIBITION was determined as 39.5%.

For the compound `Cc1ccc(CN(C)CC2(O)CCCN(C)C2)o1` (stereo not drawn), the INHIBITION was -12.7%.

Regarding `CCC(=O)NCCCn1c(-c2cccnc2C)cc2cccnc21`, the INHIBITION is 10.9%.

For the compound `NC(=O)CN1CCC(c2csc(Nc3cnccn3)n2)CC1`, the INHIBITION is on record as 33.8%.

Take `Cc1ncnc2c1CCN(C(=O)N(C)C)CC2`: the INHIBITION turned out to be 80.1%.

As to `CCn1nc(CNC(=O)C2CCCN(CC(N)=O)C2)c2ccccc21` (stereo not drawn), the INHIBITION stood at 67.2%.

Consider `CC(C)(C)CN1CCCC12CCN(S(=O)(=O)c1ccccc1)C2` (stereo not drawn), for which the INHIBITION stood at 78.8%.

`CCC1(C)Cc2ccccc2-c2nc(NCCO)nc(O)c21` (stereo not drawn): the INHIBITION is given as 20.9%.

Turning to `O=C(c1ccncc1)N1CCCC(c2ncncc2-c2ccncc2)C1` (stereo not drawn), the INHIBITION is listed as 12.3%.

As to `Cc1ncsc1C(=O)NCCSCc1cccs1`, the INHIBITION was 63.4%.

`CC(=O)N1CCC(c2n[nH]c3nccnc23)CC1`: the INHIBITION is recorded as 8.53%.

As for `OCC1(CNC2CCc3cc4c(cc32)OCCO4)CC1` (stereo not drawn), the INHIBITION came to -122%.

As to `CCCN1CCN(C(=O)c2ccn(COc3ccc(F)cc3)n2)CC1`, the INHIBITION is 2.69%.

As to `Cn1ncc2c(=O)[nH]c(CN3CCCC3c3ccccc3Cl)nc21` (stereo not drawn), the INHIBITION worked out at -19.6%.

Consider `Cc1cc(C)c2c(N3CCCN(C(=O)C4CCC4)CC3)ncnc2n1`, for which the INHIBITION was 30.9%.

As for `O=C(NCc1cccnc1)c1ccc2nccn2c1`, the INHIBITION is reported as 32.5%.

Consider `O=C(c1ncccn1)N1C[C@H]2CCC[C@@]2(COc2ccccn2)C1`, for which the INHIBITION is given as -15.1%.

With `CSCCCN1C[C@H](NC(=O)c2ccc(CO)cc2)[C@@H](C2CC2)C1`, the INHIBITION was 0.72%.

Take `O=C(c1cc(Br)c[nH]1)N1CCN(Cc2ccco2)CC1`: the INHIBITION came to 55.4%.

Regarding `Cc1c(Br)cc2c(c1C)OCC(N(C)C)C2=O` (stereo not drawn), the INHIBITION was found to be 24.8%.

In the case of `CNC(=O)CCS(=O)(=O)Cc1nnnn1-c1ccccc1`, the INHIBITION was found to be 31.2%.

With `CC(C(=O)NCCc1ccc2c(c1)OCCO2)n1cncn1` (stereo not drawn), the INHIBITION was found to be 35.4%.

As to `COCCN1CCN(C(C)C(=O)Nc2ccnn2C(C)C)CC1` (stereo not drawn), the INHIBITION was 11.8%.

For `CC(=O)c1nn(-c2cccc(Cl)c2)c(C)c1C(C)=O`, the INHIBITION is 12.3%.

On to `COC(=O)C(CO)NC(=O)c1cn(Cc2ccccc2F)nn1` (stereo not drawn), for which the INHIBITION stood at -4.4%.

`COCCN(Cc1cnn(C)c1)CC1CCN(C(C)C)CC1`: the INHIBITION is listed as 33.7%.

Take `COc1ccc(CCNC(=O)C(C)Nc2cc(C)ccc2C)cc1` (stereo not drawn): the INHIBITION was 44.9%.

As to `Cc1noc(C)c1C(=O)N1CCCC(c2cc(C(F)(F)F)[nH]n2)C1` (stereo not drawn), the INHIBITION was determined as -27.9%.

Consider `CN1CCCC[C@@H]2[C@H]1[C@@H](c1ccccc1)CCN2C(=O)c1cccnc1`, for which the INHIBITION is 47.2%.

`CC(C)NC(=O)N1CCC2(CC(=O)N(c3cccc(F)c3)C2)C1` (stereo not drawn): the INHIBITION is on record as 7.65%.

In the case of `Cc1csc2c(N3CCC(NCCCc4cnn(C)c4)CC3)ncnc12`, the INHIBITION amounted to 31.6%.

For the compound `Cn1nnnc1SC1CCc2ccccc2NC1=O` (stereo not drawn), the INHIBITION is 56.3%.

On to `CCc1nc(CN2CCCC(NCc3nnc(C4CC4)n3C)C2)no1` (stereo not drawn), for which the INHIBITION worked out at 1.75%.

For the compound `CCc1ccc(O)c(C(=O)N2CCN(CC(=O)N(CC)CC)CC2)c1`, the INHIBITION amounted to 56.6%.

As to `CN(C)CC(=O)N1CCN(c2cc(N3CCCC3CO)ncn2)CC1` (stereo not drawn), the INHIBITION stood at -5.1%.

As to `CSc1ccccc1-n1ccnc1-c1cn(C2CCNCC2)nn1`, the INHIBITION is 3.96%.

On to `CN1CCN(Cc2cn3c(n2)CNCC3)CC1`, for which the INHIBITION worked out at 36.4%.

On to `Cc1nc(CSCCC(=O)NCc2ccncc2)cs1`, for which the INHIBITION came to -4.94%.

As to `COc1cc(C)ccc1OCc1nc(C(=O)N2CCC(C)CC2)co1`, the INHIBITION is 5.33%.
